In the library only some 0.4% were active in any assay of this set; here they are far more common.
HRas wt GTP: modulators of GTP binding to HRas wildtype, primary screen, biochemical, bead-based flow cytometry, multiplex. GTPase HRas (Homo sapiens), P01112. GST-Ras wt beads, Bodipy-FL-GTP binding; actives lie on both sides. GTP binding activity, % at 10 µM. hit rate 0.14% among 190,000. AID 759, 2007;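 active = GTP binding activity at least 20% away from the 100% baseline, either lowered as inhibitor or raised as activator; inconclusive = flagged as likely green fluorescent, judged across all proteins in the well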;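 note: 0% = unlabeled GTP competition control and 100% = no-compound control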
Target sequence (P01112 whole entry, looked up): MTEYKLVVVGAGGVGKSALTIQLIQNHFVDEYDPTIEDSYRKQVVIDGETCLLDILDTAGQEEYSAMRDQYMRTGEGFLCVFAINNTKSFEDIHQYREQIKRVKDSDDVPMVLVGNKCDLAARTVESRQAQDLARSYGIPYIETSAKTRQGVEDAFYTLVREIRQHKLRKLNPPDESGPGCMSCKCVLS
Cdc42 wt GTP: modulators of GTP binding to wildtype Cdc42, primary screen, biochemical, multiplex bead flow cytometry, Bodipy-GTP; hit rate 0.2% among 190,000; GST-Cdc42 beads; actives lie on both sides; percent activity (GTP binding), % at 10 µM; Cell division control protein 42 homolog (Homo sapiens), P60953;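 active = percent activity GTP binding at least 20 points away from the 100% baseline, either down as inhibitor or up as activator; inconclusive = compound flagged as likely green fluorescent from well-wide comparison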;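 note: median bead fluorescence of bound Bodipy-FL-GTP at 100 nM; 0% = excess unlabeled GTP control and 100% = no compound control; below 100% means less GTP binding so inhibitor and above means activator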
Target sequence (P60953 whole entry, looked up): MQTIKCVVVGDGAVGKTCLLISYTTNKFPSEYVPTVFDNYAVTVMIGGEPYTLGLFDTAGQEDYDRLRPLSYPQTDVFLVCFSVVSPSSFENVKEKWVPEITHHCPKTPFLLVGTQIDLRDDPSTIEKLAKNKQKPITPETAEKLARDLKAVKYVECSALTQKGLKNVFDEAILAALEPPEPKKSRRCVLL
Rac1 mut GTP: GTP binding modulators of activated mutant Rac1, primary screen, biochemical, bead-based flow cytometry, multiplex, fluorescent GTP; GST-Rac1 activated beads; actives lie on both sides; 100% means binding = to untreated wells; hit rate 0.11% among 190,000; AID 764, 2007; Ras-related C3 botulinum toxin substrate 1 (Homo sapiens), P63000; percent activity (GTP binding), % at 10 µM;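 active = GTP binding at least 20 percentage points away from the 100% baseline, in either direction, so actives lie on both sides; inconclusive = Compound likely fluorescent itself, or too few beads counted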
Rac1 wt modul: wildtype Rac1 GTP binding modulators, primary screen, biochemical, GST-Rac1 beads, flow cytometry, multiplex; Ras-related C3 botulinum toxin substrate 1 (Homo sapiens), P63000; fluorescent GTP binding; actives lie on both sides; 0 = cold GTP competed, 100 = untreated; GTP binding activity (% of control), % at 10 µM; hit rate 0.27% among 190,000; AID 757, 2007;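 active = GTP binding activity at least 20 points away from the 100% control level, either lower or higher; inconclusive = compound flagged as likely green fluorescent, judged across all proteins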
Rab7 wt GTP bind: modulators of GTP binding to Rab7, primary screen, biochemical, wildtype, multiplex bead flow cytometry. GTP binding activity (percent of control), % at 10 µM. hit rate 0.055% among 190,000. AID 758, 2007. GST-Rab7 beads, fluorescent GTP binding; actives lie on both sides; untreated = 100%, excess cold GTP = 0%;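 active = fluorescent GTP binding to Rab7 beads changed by at least 20 points from the 100% baseline, either direction, mostly lower; inconclusive = compound itself probably fluorescent, or too few beads counted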;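 note: median green fluorescence of bound Bodipy-FL-GTP per Rab7 bead population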
Rab2 wt GTP: modulators of GTP binding to Rab2A wildtype, primary screen, biochemical, dog, bead-based flow cytometry, multiplex. AID 760, 2007. GST-Rab2 wt beads, Bodipy-GTP binding. Ras-related protein Rab-2A (Canis lupus familiaris), P61105. hit rate 0.19% among 190,000. GTP binding activity, % at 10 µM;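 active = GTP binding activity at least 20 points away from 100%, either lowered or raised; inconclusive = signal likely due to the compound's own green fluorescence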;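 note: 0% = beads with excess unlabeled GTP and 100% = no-compound control corrected for plate trend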
* marks the source's active call; other numbers are inactive results; ? = inconclusive; [ ] = remark or other dose.

SMILES	HRas wt GTP	Cdc42 wt GTP	Rac1 mut GTP	Rac1 wt modul	Rab7 wt GTP bind	Rab2 wt GTP
Cc1ccc2c(c1)c1nnc(SCC(=O)N3CCCc4ccccc43)nc1n2CC(=O)O	67*	64*	82	66*	84	66*
CCCN1C2CCCC1CC(NC(=S)Nc1cc(C)cc(C)c1)C2 (stereo unspecified)	99	101	97	100	103	100
CCOC(=O)C1(CCCc2ccccc2)CCN(C(=O)C2=C(C)OCCO2)CC1	100	97	97	100	102	96
Cc1ccccc1OCCn1cc(C(=S)N2CCN(C)CC2)c2ccccc21	104	102	100	107	105	104
O=C(COc1ccccc1[N+](=O)[O-])Nc1cc(Cl)ccc1C(=O)O	85	80	79*	87	92	83
COc1nc(Nc2ccc([N+](=O)[O-])cc2)nc(NC2CCCCC2)n1	103	105	105	103	106	103
Cc1cnc([N+](=O)[O-])n1CCOC(=O)NC(=O)c1ccccc1Cl	95	95	96	96	93	96
NS(=O)(=O)c1ccc(CCN2C(=O)/C(=C\c3ccc(Cl)cc3)SC2=S)cc1	84	84	85	77*	85	82
Cc1ccc(NC(=O)/C=C\C(=O)NCC(=O)O)cc1	99	99	96	101	99	94
Cc1ccc(S(=O)(=O)NCc2ccc(C(=O)NCCCN3CCC(Cc4ccccc4)CC3)cc2)cc1	99	101	95	97	104	99
Cc1cc(NS(=O)(=O)c2ccc(NC(=O)c3cc4c(=O)n5ccccc5nc4s3)cc2)nc(C)n1	82	76*	85	83	104	80
CCOc1ccccc1C1C(C(=O)OC)=C(N)OC2=C1C(=O)CCC2 (stereo unspecified)	116	125*[activator]	110	133*[activator]	111	118
CCc1ccccc1NC(=O)N1C2CCCC1CC(NC(C)=O)C2 (stereo unspecified)	104	126*[activator]	107	139*[activator]	95	108
COc1ccc(C(=O)OCC(=O)Nc2nc3c(F)c(F)c(F)cc3s2)cc1OC	97	97	93	98	102	98
CSc1nnc(-c2cc(Br)ccc2N=Cc2c(C)[nH]n(-c3ccccc3)c2=O)c(=O)[nH]1	85	78*	80	88	93	81
CC(=O)Nc1ccnc(-c2cccnc2)n1	96	93	95	96	99	95
C=CCOc1cccc(C(=O)N2CCCC(CNS(=O)(=O)c3cccs3)C2)c1 (stereo unspecified)	91	92	94	96	91	91
O=C(COC(=O)c1cc2ccccc2o1)c1ccccc1	99	98	101	102	98	98
CCOC(=O)c1nn(-c2ccccc2)c(=O)cc1SC(C)C	95	99	96	97	96	63*
c1ccc(-c2csc3ncnc(NCCCN4CCOCC4)c23)cc1	97	94	97	98	105	97
CNc1ncc(C(=O)c2ccccc2)s1	102	101	99	101	99	99
CCOC(=O)c1c2c3c(cccc3[nH]c1=O)C(=O)c1ccccc1-2	66*	63*	80	76*	84	65*
COc1ccc(CNC(=O)C(c2ccc(C)o2)N(Cc2cccs2)C(=O)Cc2cccs2)cc1 (stereo unspecified)	102	101	99	102	102	100
Cc1ccc(O)c(C(=O)c2cnn(C(=O)Cc3csc(C)n3)c2)c1	77*	83	91	93	79*	85
COc1ccc(C(=O)OCC(=O)NC(=O)NC2CCCC2)c(OC)c1	97	97	96	101	104	97
SMILES	HRas wt GTP	Cdc42 wt GTP	Rac1 mut GTP	Rac1 wt modul	Rab7 wt GTP bind	Rab2 wt GTP
O=c1cc(N2CCc3ccccc3C2)[nH]c(=O)n1-c1ccc(Cl)cc1	102	102	103	121*[activator]	101	104
Cc1ccc(N=Nc2c(=O)[nH]n3c(C)cc(C)nc23)cc1	97	100	95	98	99	100
COc1cccc(/C=N/Nc2nn3cnnc3c3ccccc23)c1O	59*	58*	70*	70*	77*	60*
Cc1cc(NC(=O)CSc2nc(-c3ccccc3)c(C#N)c(=O)[nH]2)no1	75*	75*	76*	77*	77*	78*
COc1cc2[nH]c(=O)n(CCC(=O)NCCC(C)C)c(=O)c2cc1OC	101	103	98	107	101	100
O=C(COc1ccccc1/C=C\c1[nH]c(=O)[nH]c(=O)c1[N+](=O)[O-])Nc1ccccc1	79*	73*	77*	79*	95	77*
CCC1CCCCN1C(=S)Nc1cccc(S(=O)(=O)N(C)C)c1 (stereo unspecified)	99	97	92	99	96	97
O=C(CNC(=O)c1ccccc1F)NCCOc1ccccc1Cl	98	97	100	100	99	96
COc1ccc(-c2nn3c(-c4ccccn4)nnc3s2)cc1OC	80	82	89	74*	86	79*
Cc1cc(NC(=O)CCC(=O)N(c2ccc(F)cc2)C(C(=O)NC2CCCC2)c2ccc(C)o2)no1 (stereo unspecified)	101	97	96	99	107	99
COc1ccc(OC)c(CC(NC(C)=O)C(=O)NC2CCN(c3cc(C)nc4ncnn34)CC2)c1 (stereo unspecified)	99	98	96	103	99	99
N#Cc1c2c(c(-c3ccccc3Cl)[nH]c1=S)CCCC2	85	79*	80	80	91	86
CCOC(=O)c1c(NC(=O)C(=O)N/N=C/c2ccc(O)c(OC)c2)sc2c1CCCCC2	98	61*	98	104	98	94
CCn1cc(C=C2C(=O)c3ccccc3C2=O)c2ccccc21	77*	78*	81	74*	83	81
Cc1ccc(/C=C(\CCC(=O)O)c2nc3ccccc3s2)cc1[N+](=O)[O-]	86	83	78*	83	87	79*
Clc1ccc(-c2ccc(/C=N/Nc3nncc(-c4ccccc4)n3)o2)cc1	96	98	94	94	92	96
O=c1[nH]c(=O)c2nnc(N/N=C\c3ccc(O)cc3)nc2[nH]1	63*	60*	74*	54*	92	59*
COc1cc(NS(=O)(=O)c2ccc(NC(=O)/C=C/c3cccc([N+](=O)[O-])c3)cc2)ncn1	86	83	86	79*	90	86
CCN(c1ccc(NC(=O)CN2C(=O)NC3(CCOc4ccccc43)C2=O)cc1)C(C)C (stereo unspecified)	100	100	97	100	98	97
